JMJD2A Tudor inh: inhibitors of human JMJD2A Tudor domain. O75164. actives 4.4% (n = 390,000). AID 504339. AlphaScreen JMJD2A-Tudor / H3K4me3 peptide binding. Potency, µM (titrated, usually from 114 µM), without a hit: top-dose activity change, negative = inhibition, usual class: inhibitors; also: % is scaled to controls: 0 for no effect and ±100 for the full control effect; nearly all actives have a fitted effect of over 50% in size
Sfp inh: blocks B. subtilis Sfp PPTase activity; AID 1490; Potency, µM, for inactives: largest response in the series, negative = inhibition, actives largely listed as inhibitors; actives 3.5% (n = 310,000); Biochemical Sfp PPTase activity, qHTS;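 also: the enzyme is Sfp with the accession as filed and its product quenches rhodamine fluorescence; 0% = enzyme reaction without inhibitor and -100% = no enzyme wells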
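Buffer: 50 mM Hepes-Na pH 7.6, 10 mM MgCl2, 0.01% Nonidet P-40, 0.01% BSA. Enzyme 15 nM, pre-exposed to compound 15 min; substrates then added and fluorescence change tracked over 30 min.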
G9a inh: blocks human histone lysine methyltransferase G9a. actives 8.8% (n = 350,000). Potency, µM (top dose mostly 102 µM), for the others: top-dose activity, negative = inhibition, most hits filed as inhibitors. G9a H3K9 monomethylation, AlphaScreen, 2 h; also: % is scaled to controls: 0 for no effect and ±100 for the full control effect; nearly all actives have a fitted effect of over 75% in size
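Readings reflect AlphaScreen signal from monomethyl-H3K9 antibody detection. HMT at 20 nM; substrate b-H3K9 500 nM; cofactor SAM 20 uM; 2 h RT reaction; compounds tested as titrations in qHTS with 15 min preincubation.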
BAZ2B block: inhibitors of human BAZ2B bromodomain; actives 4.4% (n = 360,000); Q9UIF8; AlphaScreen BAZ2B-H3K14Ac peptide displacement; AID 504333; Potency, µM (highest dose often 114 µM), for the others: top-dose activity change, negative = inhibition, actives largely listed as inhibitors; also: % is scaled to controls: 0 for no effect and ±100 for the full control effect; nearly all actives have a fitted effect of over 60% in size
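Compounds, titrated to a top concentration of 110 uM, were incubated 30 min at room temperature with preformed BAZ2B/acetyl-K14 H3 peptide complex (50 nM each). Proximity signal was measured by AlphaScreen after 20 min with beads.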
HP1b chromo inh: inhibitors of HP1-beta chromodomain binding to methylated histone tails | P83916 | AlphaScreen HP1-beta / biotin-H3K9me3 peptide binding | Potency, µM (highest dose often 114 µM), for the others: top-dose activity change, negative = inhibition, hits mostly inhibitors | actives 0.56% (n = 390,000) | AID 540317; also: nearly all actives have a fitted effect of over 70% in size
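AlphaScreen: HP1-beta (50 nM) preformed 30 min with biotin-H3(1-18)K9me3 peptide (50 nM) in PBS pH 7.4, 0.01% Tween-20. Compound added for 30 min at RT, then streptavidin donor/nickel chelate acceptor beads (10 ug/mL) for 30 min.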
L3MBTL1 inh: blocks human L3MBTL1. Potency, µM (series often up to 57.1 µM), inactives show at the highest dose activity, negative = inhibition, actives largely listed as inhibitors. Q9Y468. AID 485360. AlphaScreen L3MBTL1–H3K9me1 peptide binding. actives 0.66% (n = 230,000); also: % is scaled to controls: 0 for no effect and ±100 for the full control effect; nearly all actives have a fitted effect of over 60% in size
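AlphaScreen proximity signal between nickel-chelate acceptor and streptavidin donor beads (final 10 ug/mL) reports binding of 50 nM L3MBTL1 to 75 nM biotin-H3 K9me1 peptide; complex incubated with compounds 30 min at room temperature; cefsulodin titration as control.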
* hit, by the source's call; u = inconclusive; x = not tested or not shown; [ ] = dose if it differs, or a comment. This is a sample that favours compounds with a hit; in the whole collection about 12% have one here. Calls follow the shape of the dose curve; as a rule, active = well fitted curve in the direction sought with a large enough effect; inconclusive = small, poorly fitted or top-dose-only effect, or another doubt; inactive = no such curve, though single readings can be large; an effect the other way counts as inactive or inconclusive. Potency is read from the fitted curve at half-maximal effect.

SMILES	JMJD2A Tudor inh	Sfp inh	G9a inh	BAZ2B block	HP1b chromo inh	L3MBTL1 inh
c1ccc(-c2nc(NCc3ccco3)c3oc4ccccc4c3n2)cc1	89.1µM*	u	u	u	8.7%	4.1%
CCOC(=O)c1cc(OC(=O)c2ccc(Cl)cc2)n(-c2ccccc2)n1	-14.8%	x	12.0%[59 µM]	-4.0%	23.0%	x
O=C(Nc1ncnc2sc3c(c12)CCCC3)c1ccncc1	2.7%	12.5%	44.7µM*	-20.4%	12.3%	-0.3%
O=C1CC(c2ccc3c(c2)OCO3)c2cc(O)ccc2O1 (stereo unspecified)	x	89.1µM*	10µM*	x	x	x
CCCCCCCC1=CC2=C(Cl)C(=O)C(C)(OC(C)=O)C(=O)C2=CO1 (stereo unspecified)	x	-0.2%	x	x	x	x
O=C1C[C@H](c2ccccc2Cl)N1S(=O)(=O)c1ccccc1[N+](=O)[O-]	-14.5%	16.4%	x	x	9.0%	x
N#Cc1ccccc1NC(=O)COC(=O)CCc1ccccc1	7.4%	7.5%	23.8%	-15.1%	20.4%[57 µM]	x
Cc1c(NC(=O)COC(=O)c2c3c(nc4ccccc24)CCCC3)c(=O)n(-c2ccccc2)n1C	-6.5%	12.4%	23.8%[59 µM]	9.0%	44.3%	5.4%
O=C(O)CCc1ccc(-c2cccs2)n1CCc1ccccc1	u	20µM*	x	28.2µM*	34.2%	-17.1%
COCCCN(C(=S)Nc1cc(Cl)cc(Cl)c1)C(C)c1ccncc1 (stereo unspecified)	-22.9%	25.1µM*	u	4.1%	-4.4%	-2.4%
CCc1ccc(C(=O)NC(=S)Nc2ccc(N3CCOCC3)cc2)cc1	u	0.7%	6.31µM*	20µM*	u	-28.8%
O=C1C(Cc2ccccc2)Nc2ncnc(N3CCN(c4ccccc4)CC3)c2N1Cc1ccccc1 (stereo unspecified)	63.1µM*	x	u	u	5.8%	-12.3%
O=C1C(=Cc2ccc(Br)o2)C(=O)c2ccccc21	7.94µM*	56.2µM*	20µM*	12.6µM*	u	3.16µM*
Cc1cc(C)n(-c2nc3ccccc3nc2Nc2ccc(N(C)C)cc2)n1	11.2µM*	x	1.78µM*	3.16µM*	8.91µM*	x
CCn1c(=O)n(CC)c2cc(N3CCCC3)c(NC(=O)c3cccc(C)c3)cc21	u	-9.0%	28.2µM*	50.1µM*	-5.7%	x
COc1cccc(CN2CC(C(=O)NCCOc3ccccc3)CCC2=O)c1 (stereo unspecified)	-2.8%	3.9%	17.0%	-3.7%	18.2%	x
CCCCn1c(N)c(N(CC(C)C)C(=O)CSCc2cccc(C)c2)c(=O)[nH]c1=O	-9.0%	x	u	27.6%	20.4%	5.6%
Cc1ccnc2nc(C(=O)OC(C)C(=O)NCc3ccccc3)nn12 (stereo unspecified)	-9.5%	x	-13.0%[2.33 µM]	11.3%	31.6%	u
N#CC1=C(N)C(C#N)(C#N)C(c2cccnc2)C2CC(c3ccccc3)CC=C12 (stereo unspecified)	-7.5%	-13.6%	x	-36.9%	39.6%	-0.6%
CNc1nc2[nH]c(=O)c3c(c2s1)OC(N)=C(C#N)C3c1cccc(F)c1 (stereo unspecified)	-16.2%	79.4µM*	-39.0%[59 µM]	u	20.7%	-1.9%
O=C(NCCCn1ccnc1)C(=O)NCC1OCCN1S(=O)(=O)c1ccc(F)cc1 (stereo unspecified)	56.2µM*	8.6%	19.5%	6.31µM*	28.0%	u
C[C@@H]1NC(=O)c2cc([N+](=O)[O-])cc(I)c2OCC[C@@H](C(=O)NC(CC(=O)O)C(N)=O)NC(=O)[C@H](CC(N)=O)NC1=O (stereo partly specified)	u	u	25.1µM*	u	17.9%	-8.6%
Nc1c(S(=O)(=O)O)cc(Nc2ccc(Nc3nc(Cl)nc(Nc4ccc(S(=O)(=O)O)cc4)n3)c(S(=O)(=O)O)c2)c2c1C(=O)c1ccccc1C2=O	x	x	1µM*	x	x	x
Cc1ccc(NC(=O)c2nccnc2C(=O)O)cc1C	-31.9%	14.7%	44.7µM*	u	20.4%	x
O=C(CSc1nc2c([nH]c3ccccc32)c(=O)n1-c1ccccc1)Nc1cccc(C(F)(F)F)c1	-21.9%	x	10.2%[59 µM]	-1.5%	17.2%[57 µM]	x
SMILES	JMJD2A Tudor inh	Sfp inh	G9a inh	BAZ2B block	HP1b chromo inh	L3MBTL1 inh
CC(=O)NCc1ccc(S(=O)(=O)N2CCCN(C)CC2)cc1	25.1µM*	-26.4%	79.4µM*	-14.2%	4.1%	x
Cc1ncc(CO)c(/C=N/NC(=O)c2cc(O)c(O)c(O)c2)c1O	x	20µM*	u	10µM*	x	1.58µM*
COc1ccc(Cn2nnnc2C(c2ccccc2OC)N2CCC(C(N)=O)CC2)cc1 (stereo unspecified)	-4.5%	11.9%	-11.4%[12.7 µM]	11.0%	15.2%	x
CCOc1cc(/C=N/N=C2/NC(=O)C(CC(=O)O)S2)ccc1OCc1ccc(Cl)cc1Cl (stereo unspecified)	39.8µM*	-4.0%	x	28.2µM*	44.7µM*	-28.6%
CC(C)CN(CC(C)C)C1=N/C(=C\c2ccco2)C(=O)N1c1ccccc1	-21.9%	31.6µM*	u	-28.5%[57.1 µM]	-12.2%	-15.2%
CCCC(c1nnnn1Cc1cccs1)N1CCN(C)CC1 (stereo unspecified)	-33.3%	-9.9%	x	u	25.4%	-1.9%
COc1ccc(C)cc1NC(=O)CN1CCN(c2ccccc2F)CC1	-11.8%	-2.8%	-29.9%[12.7 µM]	8.9%	21.1%	x
O=C(OCc1ccccc1)N1CCOCCOCCN(C(=O)OCc2ccccc2)CCOCCOCC1	-4.3%	2.3%	113.0%[59 µM]	-33.7%[57.1 µM]	10.6%	-4.1%
CC1=C2C(=CO[C@H](C)[C@H]2C)C(=O)C(C(=O)O)=C1O	x	-10.3%	x	x	x	x
COc1ccc(-c2ccc(/C=N/N3C(=O)C4C5C=CC(C6CC56)C4C3=O)o2)c([N+](=O)[O-])c1 (stereo unspecified)	u	7.9%	u	u	-17.7%	u
Cc1ccc(S(=O)(=O)N2CCN(C(=O)COC(=O)c3cnc(C)cn3)CC2)c(C)c1	-4.8%	x	-27.1%	-4.0%	20.7%	1.3%
O=C(O)CCc1ccc(-c2cccs2)n1-c1ccc(C(=O)O)cc1	u	28.2µM*	14.1µM*	-38.9%	8.0%	-29.0%
O=C(O)c1ccc(N2CCc3ccccc32)c([N+](=O)[O-])c1	-30.1%	11.2%	u	u	-3.7%	x
Cc1ccc(NC(=O)c2sc3nc(N4CCOCC4)c4c(c3c2N)CC(C)(C)OC4)cc1	-10.7%	31.6µM*	0.5%[59 µM]	30.5%	33.3%	x
Cn1cccc1C(=O)N1CCC2(CC1)CN(C(=O)Nc1cccc(F)c1)C2	x	12.9%	15.0%[12.7 µM]	x	x	x
CC(C)c1ccc(N2C(=O)CSC23C(=O)N(Cc2ccccc2)c2ccccc23)cc1 (stereo unspecified)	-7.6%	x	u	-19.0%	45.6%	x
O=C(NCCCn1ccnc1)C1CCCN(S(=O)(=O)c2ccc(F)cc2)C1 (stereo unspecified)	12.6µM*	4.2%	13.9%[59 µM]	-11.5%	23.2%	x
COc1cccc2sc3ccc(C#CC4(N)CCCCC4)cc3c(=O)c12	-29.3%	79.4µM*	x	-12.8%	36.2%	-2.6%
COc1ccc(CCNC(=O)CSc2nnc(-c3ccccc3)c3ccccc23)cc1OC	-12.8%	7.1%	u	-6.2%	15.8%	-3.7%
COCCCn1c(Cc2csc(Nc3cccc(Cl)c3)n2)nnc1SCC(=O)OC	56.2µM*	25.1µM*	28.2µM*	u	-7.5%	u

Source: PubChem BioAssay (National Center for Advancing Translational Sciences (NCATS))
